# Paper PMC5540273 (PLoS ONE, 2017)
# Tested on: EGFR
# Details: concentration: 1 μM, replicates: in singlicate; n = 1
# 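Also: KINOMEscan kinase panel screen.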
row,SMILES,%Inh [%]
1,CCc1ccc(-c2ccc3c(c2)-c2nn(C)cc2S(=O)(=O)N3C)cc1,0
2,Nc1n[nH]c2ncc(-c3ccccc3)cc12 [SB-517081],0
3,Cc1nc(N(C)[C@H]2CN(C(=O)CC#N)CC[C@H]2C)c2cc[nH]c2n1,0
4,COc1ccc(-c2coc3ccc(-c4nnc(SCc5cccc(C#N)c5)o4)cc23)cc1,0
5,CCC(=O)c1c(-c2ccccc2)c2cc(Cl)ccc2c(=O)n1Cc1cc(S(C)(=O)=O)n(CCC(C)(C)O)n1,31
6,COc1cc2ncn(-c3cc(OCc4ccncc4)c(C(N)=O)s3)c2cc1OC [GSK336313],24
7,Nc1nccc2scc(-c3ccc4c(c3)CCN4C(=O)Cc3ccccc3)c12 [GSK2576924],21
8,COC(=O)c1c(-c2ccccc2)c2cc(Br)ccc2c(=O)n1Cc1ccc(S(C)(=O)=O)cc1,5
9,CCCC(=O)Nc1n[nH]c2ncc(-c3cccc4ccccc34)cc12 [SB-642057],20
10,O=C1NC(=O)C(c2ccccc2)=C1Nc1cccc(O)c1 [SB-390534],7
11,Cc1nn2c(=O)cc(N3CCOCC3)nc2n1Cc1cccc(Cl)c1Cl [GSK2342769],25
12,C[C@@H]1CC[C@H](C(=O)NC2CCCCC2)CN1c1cc(-c2ccc3c(N)n[nH]c3c2)nc(N)n1 [GSK2291363],45
13,Nc1ncnc2c1ncn2-c1cccc2ccccc12 [SKF-97184],45
14,COc1cc2ncn(-c3cc(OCc4ccncc4Br)c(C(N)=O)s3)c2cc1OC [GW854278],27
15,COc1cc2ncn(-c3cc(OCCCc4ccccc4)c(C(N)=O)s3)c2cc1OC [GSK205189],15
16,O=C(Nc1n[nH]c2nc(-c3ccccc3)c(Cl)cc12)C1CC1 [SB-734909],14
17,COc1ccc(-c2cc3c(C)nc(N)nc3n([C@H]3CC[C@H](OCCO)CC3)c2=O)cn1,12
18,CCC(=O)c1c(-c2ccccc2)c2cc(Cl)ccc2c(=O)n1Cc1ccc(C(=O)O)cc1,0

row,SMILES,%Inh [%]
1,Cc1nnc(-c2ccc(C)c(-c3ccc(C(=O)O)cc3)c2)o1 [GW608005],22
2,Cc1ccccc1COc1cc(-n2cnc3cc(Cl)ccc32)sc1C(N)=O [GW813349],2
3,Cc1ccc(Oc2ccc(Nc3ncnc4cc[nH]c34)cc2C)cn1,71
4,CCCNC(=O)Nc1ccc(Oc2ncnc3ccn(C)c23)cc1,15
5,COc1cc(Nc2nccc(N3CCC(NC(=O)C4COc5ccccc5O4)C3)n2)cc(OC)c1OC (stereo not shown) [GSK1379761],43
6,COc1cc2ncn(-c3cc(OCc4ccc(S(C)(=O)=O)cc4)c(C(N)=O)s3)c2cc1OC [GW869979],25
7,COc1cc(Nc2ccnc3ccc(C(F)(F)F)cc23)cc(OC)c1OC [GW577382],27
8,O=C(Nc1n[nH]c2cc(-c3ccccc3F)ccc12)C1CC1 [SB-733371],0
9,COC(=O)c1c(-c2ccccc2)c2cc(C)ccc2c(=O)n1Cc1ccccc1,0
10,FC(F)(F)c1ccc(-c2ncn(CCCN3CCOCC3)c2-c2ccncc2)cc1 [SB-217780],19
11,Cl.NS(=O)(=O)c1cccc(Nc2cc(-c3ccc(F)cc3)n[nH]2)c1 [GW824645],0
12,COc1cccc(C2=C(N(C)c3ccccc3)C(=O)NC2=O)c1 [SB-334865],36
13,Cn1c(=O)c(F)c(Nc2ccc(I)cc2F)c2c(=O)n(OC[C@H](O)CO)cnc21,3
14,Fc1cccc(CSc2nnc(-c3ccc4c(c3)CCO4)o2)c1,17
15,Nc1ncnc2c1ncn2-c1cccc(F)c1 [SKF-97560],9
16,CCc1nc(-c2cccc(C)c2)c(-c2ccncc2)s1,0
17,COc1ccc(Nc2nccc(N3CCC(NS(=O)(=O)c4ccc(NC(C)=O)cc4)C3)n2)cc1 (stereo not shown) [GSK1379729],36
18,COc1ccc(-n2cnc3c(N)ncnc32)cc1 [SKF-97236],0

# Tested on: EIF2AK1
# Details: concentration: 1 μM, replicates: in singlicate; n = 1
row,SMILES,%Inh [%]
1,CCc1ccc(-c2ccc3c(c2)-c2nn(C)cc2S(=O)(=O)N3C)cc1,0
2,Nc1n[nH]c2ncc(-c3ccccc3)cc12 [SB-517081],18
3,Cc1nc(N(C)[C@H]2CN(C(=O)CC#N)CC[C@H]2C)c2cc[nH]c2n1,0
4,COc1ccc(-c2coc3ccc(-c4nnc(SCc5cccc(C#N)c5)o4)cc23)cc1,30
5,CCC(=O)c1c(-c2ccccc2)c2cc(Cl)ccc2c(=O)n1Cc1cc(S(C)(=O)=O)n(CCC(C)(C)O)n1,19
6,COc1cc2ncn(-c3cc(OCc4ccncc4)c(C(N)=O)s3)c2cc1OC [GSK336313],0
7,Nc1nccc2scc(-c3ccc4c(c3)CCN4C(=O)Cc3ccccc3)c12 [GSK2576924],0
8,COC(=O)c1c(-c2ccccc2)c2cc(Br)ccc2c(=O)n1Cc1ccc(S(C)(=O)=O)cc1,13
9,CCCC(=O)Nc1n[nH]c2ncc(-c3cccc4ccccc34)cc12 [SB-642057],13
10,O=C1NC(=O)C(c2ccccc2)=C1Nc1cccc(O)c1 [SB-390534],0
11,Cc1nn2c(=O)cc(N3CCOCC3)nc2n1Cc1cccc(Cl)c1Cl [GSK2342769],0
12,C[C@@H]1CC[C@H](C(=O)NC2CCCCC2)CN1c1cc(-c2ccc3c(N)n[nH]c3c2)nc(N)n1 [GSK2291363],0
13,Nc1ncnc2c1ncn2-c1cccc2ccccc12 [SKF-97184],0
14,COc1cc2ncn(-c3cc(OCc4ccncc4Br)c(C(N)=O)s3)c2cc1OC [GW854278],0
15,COc1cc2ncn(-c3cc(OCCCc4ccccc4)c(C(N)=O)s3)c2cc1OC [GSK205189],1
16,O=C(Nc1n[nH]c2nc(-c3ccccc3)c(Cl)cc12)C1CC1 [SB-734909],18
17,COc1ccc(-c2cc3c(C)nc(N)nc3n([C@H]3CC[C@H](OCCO)CC3)c2=O)cn1,8
18,CCC(=O)c1c(-c2ccccc2)c2cc(Cl)ccc2c(=O)n1Cc1ccc(C(=O)O)cc1,0
19,Cc1nnc(-c2ccc(C)c(-c3ccc(C(=O)O)cc3)c2)o1 [GW608005],0

row,SMILES,%Inh [%]
1,Cc1ccccc1COc1cc(-n2cnc3cc(Cl)ccc32)sc1C(N)=O [GW813349],6
2,Cc1ccc(Oc2ccc(Nc3ncnc4cc[nH]c34)cc2C)cn1,13
3,CCCNC(=O)Nc1ccc(Oc2ncnc3ccn(C)c23)cc1,0
4,COc1cc(Nc2nccc(N3CCC(NC(=O)C4COc5ccccc5O4)C3)n2)cc(OC)c1OC (stereo not shown) [GSK1379761],0
5,COc1cc2ncn(-c3cc(OCc4ccc(S(C)(=O)=O)cc4)c(C(N)=O)s3)c2cc1OC [GW869979],7
6,COc1cc(Nc2ccnc3ccc(C(F)(F)F)cc23)cc(OC)c1OC [GW577382],2
7,O=C(Nc1n[nH]c2cc(-c3ccccc3F)ccc12)C1CC1 [SB-733371],0
8,COC(=O)c1c(-c2ccccc2)c2cc(C)ccc2c(=O)n1Cc1ccccc1,0
9,FC(F)(F)c1ccc(-c2ncn(CCCN3CCOCC3)c2-c2ccncc2)cc1 [SB-217780],10
10,Cl.NS(=O)(=O)c1cccc(Nc2cc(-c3ccc(F)cc3)n[nH]2)c1 [GW824645],0
11,COc1cccc(C2=C(N(C)c3ccccc3)C(=O)NC2=O)c1 [SB-334865],0
12,Cn1c(=O)c(F)c(Nc2ccc(I)cc2F)c2c(=O)n(OC[C@H](O)CO)cnc21,0
13,Fc1cccc(CSc2nnc(-c3ccc4c(c3)CCO4)o2)c1,26
14,Nc1ncnc2c1ncn2-c1cccc(F)c1 [SKF-97560],28
15,COc1cc(OC)cc(-c2cc3cnc(N)nc3nc2NC(=O)NC(C)(C)C)c1,4
16,CCc1nc(-c2cccc(C)c2)c(-c2ccncc2)s1,9
17,COc1ccc(Nc2nccc(N3CCC(NS(=O)(=O)c4ccc(NC(C)=O)cc4)C3)n2)cc1 (stereo not shown) [GSK1379729],0
18,COc1ccc(-n2cnc3c(N)ncnc32)cc1 [SKF-97236],31
